Hit rate of the full screen: of about 1,000 compounds, fewer than 10 were called active.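 The calls were made as follows: active = fitted half-maximal concentration no higher than twice the top valid tested dose, with signal falling; inconclusive = flat curve with 30 to 70% inhibition, or poor fit; inactive = the rest.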 These entries were drawn from the full list. Entries with a potency or affinity are not part of this list.
target: Golgi-associated PDZ and coiled-coil motif-containing protein (Homo sapiens) (UniProt Q9HD26); assay: blockers of CAL PDZ–TMR peptide complex – biochemical, fluorescence polarization, untagged CAL PDZ, cherry-pick, set 2, dose response (AID 602254); conditions: Purified CAL PDZ; series mostly up to 60 µM; activity change, negative = inhibition: at the top concentration;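 also: 0% = DMSO neutral control and -100% = unlabeled peptide PRC23 positive control; more negative means stronger blocking of peptide binding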

Activity change, negative = inhibition, inactive:
COc1ccc(NC2CCCN(C(=O)c3csc(C(C)C)n3)C2)cc1 (centres undefined) -1.33%
O=C1OC(CO)CN1Cc1ccccc1 (centres undefined) -3.64%
O=S1(=O)c2c(F)cccc2OC(COCc2ccccc2)CN1C1CCCC1 (centres undefined) 9.91%
Cc1ccc(C)c(N(CC(=O)N2CCCC2)S(C)(=O)=O)c1 6.46%
COc1ccc(NC(=O)n2ncc3c(C)cccc32)cc1 2.29%
O=C(O)c1c(-c2ccc(Cl)cc2)cn2ccccc12 -0.658%
O=C(NCc1ccncc1)C(=O)N/N=C/c1ccccn1 -0.098%
O=C(COC(=O)COc1ccc(Br)cc1)NCC1CCCO1 (centres undefined) -4.89%
CCCCN1CC(COCc2ccccc2)Oc2cccc(F)c2S1(=O)=O (centres undefined) 0.998%
COc1ccccc1C(=O)Nc1ccc2c(c1)nc(CN1CCCCC1)n2C 3.14%
COC(=O)Cc1ccc(NC(=S)Nc2cccc(C)n2)cc1 2.44%
O=C(CN1CCC(n2nnc3cc(C(F)(F)F)ccc32)CC1)Nc1ccc2c(c1)OCCO2 -1.87%
CCOC(=O)C(/C=N/c1cc(C)nn1-c1ccccc1)=C(\C)O 3.31%
CCc1ccc(C(=O)NNC(=O)c2c(CC)noc2C)cc1 -3.88%
COc1ccc(/C=N/N2CCN(Cc3ccc(C)cc3)CC2)cc1Br 1.63%
Cc1ccc(C(=O)NN2C(=O)c3ccc(S(=O)(=O)c4ccc(C(=O)O)cc4)cc3C2=O)cc1 -1.61%
CC(C)CNC(=O)NC(=O)COC(=O)COc1ccc(Cl)cc1Cl 1.9%
COc1ccccc1C(=O)Oc1ccccc1C(=O)Nc1ccccc1 -11.9%
Cc1ccc2nc(NC(=O)COC(=O)c3ccncc3)sc2c1 2.09%
O=C(O)Cc1sc(-c2ccc(Cl)cc2)nc1-c1ccccc1 3.43%
Cc1noc(C)c1COc1cccc(C(=O)OC(C)C#N)c1 (centres undefined) -4%
COc1ccc(CN2CCNC(=O)C2CC(=O)NC2CCCCCCC2)cc1OC (centres undefined) 1.79%
CCC(C)(C(=O)NC1CCCCC1)N(C)C(=O)c1ccccn1 (centres undefined) 0.953%
Cc1cc(CN(C)C(=O)C2CCC(=O)N(CCc3cccc(F)c3)C2)on1 (centres undefined) -0.419%
Cc1onc(-c2c(Cl)cccc2Cl)c1C(=O)N1CCN(c2ncccn2)CC1 2.53%
CC(C)c1ccc(S(=O)(=O)N2CCN(C(=O)c3cccc(F)c3)CC2)cc1 4.73%
Cc1ccc(/C=N/N(C)S(=O)(=O)c2ccc(C)cc2)cc1 -0.427%
CCOc1ccc(NC(=O)CCN2CCN(S(=O)(=O)c3ccc(F)cc3)CC2)cc1 -0.08%
Cc1ccccc1C(=O)c1cccn1CC(=O)NCCC1=CCCCC1 0.05%
COc1ccccc1NC(=O)C1CCN(C(=O)NCc2ccccc2)CC1 0.179%
CCSc1ccccc1C(=O)NCCc1ccccc1 -8.58%
COc1ccc(C)cc1NC(=O)Cn1c(=O)oc2ccccc21 -1.95%
O=C(NNC(=O)C1CCC1)c1ccc(Br)cc1 -0.869%
CC1CCN(C(=O)COc2ncnc3ccccc23)CC1 -1.92%
COc1ccc(CCC(=O)Nc2ncc(C)s2)cc1OC -1.11%
CC(=O)Nc1ccc(NCC(=O)c2ccccc2)cc1 5.34%
O=C(Oc1ccccc1)N1CCOCC1 0.207%
CCCN1CCN(S(=O)(=O)c2ccc3c(c2)CCC(=O)N3)CC1 -0.697%
COC(=O)c1c(NC(=O)CN(C)CC(=O)Nc2ccc(C)cc2)sc2c1CCC(C)C2 (centres undefined) 0.538%
CCOC(=O)Cn1c(=O)oc2cc(S(=O)(=O)N(C)Cc3ccccc3)ccc21 -0.806%
CC(C)Oc1cccc(C(=O)C2CCCN(C(=O)CCn3cnnn3)C2)c1 (centres undefined) 0.618%
CC1CCC(NC(=O)c2nn(C)c3c2CSc2ccccc2-3)CC1 (centres undefined) -0.08%
CCOC(=O)c1ccc(S(=O)(=O)NCC(C)(C)N2CCOCC2)cc1 0.845%
c1ccc(CN2CCCC3(CCCN(Cc4nc(COc5ccccc5)no4)C3)C2)cc1 (centres undefined) -0.026%
O=C(COc1ccc(Cl)cc1)Nc1cc(NC(=O)COc2ccc(Cl)cc2)cc(C(=O)O)c1 9.23%
CN(Cc1cnccn1)Cc1nc(Cc2ccccc2F)no1 0.187%
CCCNC(=O)C1CCC(CNS(=O)(=O)c2ccc3c(c2)CC(C)N3C(C)=O)CC1 (centres undefined) 0.309%
Fc1ccc(Cn2cc(C(=S)N3CCOCC3)c3ccccc32)cc1 0.943%
CCC(=O)N1CCc2cc(Br)cc(S(=O)(=O)N3CCCCC3CC)c21 (centres undefined) -1.65%
CC1CCN(Cc2nnnn2CCCC(=O)NCCc2cnn(C)c2)CC1 -1.37%
Cc1ccc(O)c(-c2cc(-c3cccc(Br)c3)n[nH]2)c1 0.711%
C=CCc1ccc(OCCCCN2CC(C)OC(C)C2)c(OC)c1 (centres undefined) 0.21%
Cc1noc(NS(=O)(=O)c2ccc(NC(=O)c3ccc(N(C)C)cc3)cc2)c1C -0.732%
Cc1ccc(NC(=O)CN(C)C(=O)COc2cccc3ccc(C)nc23)cc1 -0.235%
COc1ccc(-c2[nH]ncc2CNC(C)CCn2cccn2)cc1F (centres undefined) -0.462%
Cc1ccc(N2CCN(CCCCN3C(=O)C4CCCN4C3=O)CC2)cc1 (centres undefined) -1.07%
COc1ccc(-c2csc(N3C(=O)CNC3=S)n2)cc1 -9.99%
N#Cc1ccc(NC(=O)NN2CCCCCC2)cc1 2.36%
CCN1CCCc2cc(CN(CCN3CCOCC3)C(=S)Nc3cccc(C)c3)ccc21 1.91%
N/N=C(\c1ccccc1)c1cc(Br)ccc1N 1.57%
COc1ccc(NC(=O)Oc2cc(C)ccc2C(C)C)cc1 -0.959%
OCCCc1cn(Cc2ccccc2)c2ccccc12 -0.804%
O=C(Cn1cccc1C(=O)c1ccccc1)NCc1ccccc1Cl -3.87%
CC(C)(C)c1cc(C(=O)NNc2cccc(Cl)c2)n(Cc2ccccc2)n1 -0.821%
O=C(NCc1ccc(F)cc1)c1c2c(nc3ccccc13)CCN(Cc1ccccc1)C2 -1.25%
CC(C)CC1NC(=O)N(CC(=O)N(C)C2CCCCC2)C1=O (centres undefined) -0.87%
N#Cc1c(N)c(C#N)c(-c2ccc(O)cc2)c2c1CCCC2 -0.315%
Cc1cccc(C)c1NC(=S)NC(C)(C)CO 1.29%
CC(C)(C)OC(=O)n1cc(C(=O)c2ccccc2O)cn1 1.29%
Cc1cc(Nc2ccccc2Cl)nc(-c2ccccc2O)n1 1.86%
CN(C)CCCNC(=S)Nc1ccc(Oc2ccccc2)cc1 -9.71%
COC(=O)c1ccc(NC(=S)Nc2cccc(C)n2)cc1 -2.33%
Cc1cc(C)nc(NCC(O)CNc2ccccc2C)n1 (centres undefined) 2.94%
Cc1ccc(Cl)c(NC(=O)COC(=O)C2CCC2)c1Cl -2.31%
COC(=O)c1cc2ccsc2n1Cc1cccc(F)c1 1.78%
O=S(=O)(NC1CCCC1)c1ccc(-n2cnnn2)cc1 0.658%
COc1ccc(Cl)cc1C(=O)NNC(=O)CNC(=O)c1ccc(C)s1 -0.888%
COc1ccc(CCNS(=O)(=O)c2ccc(-n3cnnn3)c(OC)c2)cc1OC 1.4%
COc1ccccc1C(=O)NC(CCSC)C(=O)NC1CC1 (centres undefined) 4.47%
COc1ccc(OCCSc2nnc(C(C)NC(=O)c3ccccc3F)n2C)cc1 (centres undefined) -3.42%
COc1ccc(NC(=O)Nc2nnc(C(C)(C)C)s2)cc1 -1.28%
CCSc1nnc(NC(=O)CCNC(=O)c2ccccc2Cl)s1 -1.72%
O=C(CNC(=O)CNC(=O)c1ccc(Cl)cc1Cl)NCc1cccc(Cl)c1 -0.331%
O=C(O)CC(CNC(=O)C1CCCN1C(=O)OCc1ccccc1)c1ccccc1 (centres undefined) -2.42%
CC(=O)c1cc(Cl)ccc1OCC(=O)Nc1cccc(S(=O)(=O)N2CCCC2)c1 6.73%
O=C(COc1ccc2c(c1)OCO2)Nc1nccs1 1.01%
COC(=O)c1ccc(CN2C(=O)c3ccccc3S2(=O)=O)cc1 -0.049%
CCc1nnc(NC(=O)c2cc(S(=O)(=O)N3CCCCC3)ccc2C)s1 1.84%
COC(=O)c1cc(S(=O)(=O)N2CCCC(C)C2)c[nH]1 (centres undefined) 1.02%

From PubChem BioAssay AID602254 (Broad Institute, 2012)
